Our source for the growth values is PubChem BioAssay (NCI).

The subject of the test is MDA-MB-468 breast. In words: NCI-60 one-dose screen, 48 h (100 = growth as untreated, 0 = no growth, -100 = all killed). The following applies: 10 µM unless noted.

Each structure is given as a SMILES string. “And” between values parts separate entries of the source, which are not always exact repeats. Equal entries are not always repeated. The panel holds about 83,000 compounds, 20% with a hit somewhere; the sample as a whole holds those more often.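 A percent growth of 40 corresponds to 60% growth inhibition; 0 means no net growth; -100 means all cells died. Active threshold: below 10.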 The source made the active and inactive calls.

For the compound `Cc1ccc(C(=O)C2CN(C)CCC2(O)c2ccc(C)cc2)cc1` (centres undefined), the growth is 119% (inactive). In the case of `O=C(CBr)OCCOC(=O)CBr`, the growth was 32.8% (inactive).

Regarding `O=[N+]([O-])c1ccc([Se]C2CCCCC2Cl)c([N+](=O)[O-])c1` (centres undefined), the growth was 90.5% (inactive).

For the compound `[Cl][Sn]([c]1ccccc1)([c]1ccccc1)[c]1ccccc1`, the growth is -75% (active).

Take `O=C(CBr)Nc1ccc(Cl)cc1`: the growth was 92.8% (inactive). The figure for `C=COC(=O)CCN1CC1` is 108% (inactive). The figure for `CNC(=O)Oc1ccc(N(C)C)cc1C(C)C` is 74.8% (inactive); for `Cc1cc([N+](=O)[O-])c2ccccc2[n+]1[O-]` it is -55.7% (active). On to `COc1ccc2c(c1)NC1=C(C(=O)OC1)C2c1cc(OC)c(OC)c(OC)c1` (centres undefined), for which the growth was -16.3% (active). With `N#CCc1ccc(CC#N)cc1`, the growth is 100% (inactive). With `O=[N+]([O-])c1ccc2scc3c4ccccc4nc-3c2c1`, the growth was -84.5% (active). Consider `CC(CC1CCCCC1)NCc1ccccc1` (centres undefined), for which the growth was 102% (inactive). Regarding `CCOP(=O)(OCC)C(O)c1ccccc1Cl` (centres undefined), the growth was 103% (inactive).

For `O=C1NC(=O)C(=Cc2ccc(OCCCCC3CCCCC3)c(Cl)c2)C(=O)N1`, the growth is 101% (inactive). Then `O=[P+](O)c1cccnc1`, with 99.1% (inactive).

In the case of `C1CCC([PH+](C2CCCCC2)C2CCCCC2[PH+](C2CCCCC2)C2CCCCC2)CC1.[Au].[CH-]1CCCCC1CC1CCCC[N-]1` (centres undefined), the growth is -61.8% (active).

For `CCOP(=O)(OCC)C(=O)N(CC)CC`, the growth is 90.3% (inactive). Turning to `CCC(C)/C=C(C)/C=C/C(=O)c1c(O)c(-c2ccc(O)cc2)c[nH]c1=O` (centres undefined), the growth is 30.3% (inactive).

On to `N#CC1=C(N)Oc2cc3c(cc2C1c1cccs1)OCO3` (centres undefined), for which the growth is 6.33% (active). As to `CN[C@@]1(c2ccccc2Cl)CCCC[C@@H]1NCC1CCCO1` (some centres undefined), the growth is 96.3% (inactive). In the case of `CCOP(=O)(OCC)Oc1ccc(Sc2ccc(OP(=O)(OCC)OCC)cc2)cc1`, the growth is 107% (inactive).

As for `ClCCN(CCCl)c1ccc(OCc2ccccc2)cc1`, the growth is 58.3% (inactive).

On to `CC(C)CCC(=O)O[C@H]1CC[C@H]2[C@@H]3CCC4=CC(=O)CC[C@]4(C)[C@H]3CC[C@]12C`, for which the growth is 102% (inactive).

In the case of `O=C1OCC2=C1C(c1ccccc1)c1cc3c(cc1N2)OCO3` (centres undefined), the growth is -9.05% (active). Take `O=C([O][Hg][c]1ccccc1)c1ccccc1`: the growth was -67.2% (active). In the case of `COc1ccccc1/C=C(/C)[N+](=O)[O-]`, the growth was 14.4% (inactive) and 103% (inactive).

With `CC(=O)[O][Hg][c]1c(C)c(C)cc(C)c1C`, the growth was -79.4% (active).

As for `C[C@@H]1C/C=C\C(=O)O[C@H](/C=C/C#C/C=C/C(C)(C)[C@@H](O)c2cccc(O)c2Br)[C@@H](C)/C=C/[C@H](C)C[C@H](OC(N)=O)C1`, the growth was 33.6% (inactive). Regarding `CCN(CC)CCOc1c(C(C)C)cccc1C(C)C`, the growth was 88.1% (inactive). In the case of `Cc1cc(NC(=O)/C=C/c2ccc([N+](=O)[O-])cc2)ccc1S(=O)(=O)F`, the growth is 114% (inactive). For `C=C=[CH][Sn]([c]1ccccc1)([c]1ccccc1)[c]1ccccc1`, the growth is -66.5% (active).

Regarding `C(=NC1CCCCC1)=NC1CCCCC1`, the growth was 103% (inactive) and -21.2% (active). Regarding `O=C(O)c1cc(Cc2ccc(O)c(C(=O)O)c2)ccc1O` (tested in a mixture with another compound), the growth was -46.8% (active). For the compound `O=S(=O)(F)c1ncnc2nc[nH]c12`, the growth is 96.1% (inactive).

For `c1ccc2c(c1)O[As](O[As]1Oc3ccccc3O1)O2`, the growth was 10.7% (inactive). Consider `O=C(c1cccs1)C1NO[N+]([O-])=C1c1cccs1` (centres undefined), for which the growth was -47.7% (active). The figure for `Cc1ccccc1O` is 103% (inactive). Consider `O=CN1N=C(c2ccccc2)CC1c1sc(N(CCCl)CCCl)nc1Cl` (centres undefined), for which the growth was 94% (inactive). As for `C=CC[PH+](c1ccccc1)c1ccccc1.C=CC[PH+](c1ccccc1)c1ccccc1.[Cl][Pt][Cl]`, the growth was -20.5% (active). For the compound `O=C(CI)Nc1ccc(Br)cc1`, the growth is 79.1% (inactive). In the case of `CC(=O)O[C@H]1CC[C@]2(C)[C@H]3CC[C@]4(C)[C@@H](OC(C)=O)CC[C@H]4[C@@H]3[C@@H](C)[C@]2(O)C1`, the growth is 104% (inactive). Regarding `CCOC(=O)CCC(NC(=O)C(Cc1ccc(N(CCCl)CCCl)cc1)NC=O)C(=O)OCC` (centres undefined), the growth was -89.3% (active). Then `CC1(C)N=C(N)N=C(N)N1c1ccc(CNC(=O)Nc2ccc(S(=O)(=O)F)c(Cl)c2)c(Cl)c1`, with 30.2% (inactive); and `O=NNc1ccccn1`, with 78.5% (inactive).
